This note sets out measurements from ChEMBL document CHEMBL4513216, “Probing the Open Global Health Chemical Diversity Library for Multistage-Active Starting Points for Next-Generation Antimalarials” (ACS Infect Dis, 2020).

The whole screen tested about 69,000 compounds, of which about 8,600 (12%) showed an effect of 50% or more. This excerpt belongs to a sample that is enriched for strong results.

This test relates to Plasmodium berghei. Briefly: Screen against P. berghei liver stage (PbLuc), transformed with Luciferase, at 10uM. In kind it is functional, HepG2. The settings on record: tested at 10 uM.
Turning to `CC(C)(C)n1cc(CNC2CCN(C(=O)c3ccoc3)CC2)cn1`, the INHIBITION worked out at 1.75%. Under `COc1cc(N2CCC[C@]3(C(=O)O)CN(C(C)C)C[C@@H]3C2)ncn1` stands 26.5%; under `COCCC(C)NC(=O)N1CCC(n2ccc(C(F)(F)F)n2)CC1` (centres undefined), 15.7%; under `CC(C)C1CCCN1CC(=O)NCc1ccc(OCC(N)=O)cc1` (centres undefined), 12.8%.

Consider `CC(C)(C)NC(=O)[C@@H]1CNC[C@]12Cc1ccccc1C(=O)N2`, for which the INHIBITION was 24.2%. Under `CC(Cn1cccn1)NC(=O)NCc1ccoc1` (centres undefined) stands 15.6%; under `O=C(O)c1cccc(CN2CCCC(Cc3ccn[nH]3)C2)c1` (centres undefined), -0.05%; under `Cc1cc(N2CCOCC(Cc3ccc4[nH]ccc4c3)C2)ncn1` (centres undefined), 67.7%. In the case of `CC(C)COC1CC2(CCN(Cc3nccn3C)CC2)C1`, the INHIBITION is listed as 31.6%. As to `CNC(=O)c1nc(CC(=O)Nc2ccc3cc[nH]c3c2)no1`, the INHIBITION worked out at 30.5%. Under `CN(C)C(=O)COC[C@]12COC[C@H]1CN(CC1CCC1)C2` stands -11.1%; under `Cc1cccc(C(=O)N2C[C@@H]3COC[C@@H](CC(=O)N4CCCC4)[C@@H]3C2)n1`, -69.3%; under `COc1c(C2CCCN2C(=O)c2csc(C3CC3)n2)c(C)nn1C` (centres undefined), -21.5%. With `CC(OCC1CC1)C(=O)NCc1ccc(Cn2ccnc2)cc1` (centres undefined), the INHIBITION is given as 30.1%.

As for `CC(C)(C)NC(=O)CNc1ncc(Br)cn1`, the INHIBITION is recorded as 28.8%.

Turning to `CC(CC(=O)NCCCn1cccn1)c1cccnc1` (centres undefined), the INHIBITION is 15.7%. Regarding `CCN(CC)CCNC(=O)c1ccc(Cl)c(NS(C)(=O)=O)c1`, the INHIBITION is 18.6%.

As to `CC(NC(=O)NCCCN(C)S(C)(=O)=O)c1ccc(Cl)cc1` (centres undefined), the INHIBITION worked out at 62.6%. In the case of `CCOc1c(F)cccc1C(=O)N(CC)C(C)c1cccnc1` (centres undefined), the INHIBITION is listed as 43.1%. Under `Cc1csc2nc3n(c(=O)c12)CCN(C(=O)c1ccncc1)CC3` stands 56.9%; under `CCOCCSc1nnc(Cc2ccccc2F)o1`, -19%; under `Cc1cccc(C2(CNC(=O)C(C)S(C)(=O)=O)CCCC2)c1` (centres undefined), 2.39%. Under `Cn1cnc(S(=O)(=O)NCCCN2CCCC2=O)c1Cl` stands 4.71%. The result for `Cn1nccc1-c1cc(C2CCN(S(C)(=O)=O)CC2)ccn1` reads 42.4%; that for `Cc1ccccc1[C@@H]1CN(Cc2ccc(C(F)(F)F)nc2)C[C@H]1C(=O)O`, 59.7%; that for `CCO[C@H]1CN(C)C[C@@H]1NC(=O)c1cc(C)nc2c(C)cccc12`, 24.3%.

On to `CN(C)Cc1cc(=O)n2c(n1)CN(S(=O)(=O)C1CC1)CCC2`, for which the INHIBITION was 21.6%.

`CC1CN(c2ccc(NC(=O)Cn3cccn3)cc2)CCO1` (centres undefined): the INHIBITION was determined as 16.5%. Under `CS(=O)(=O)NC[C@]12COC[C@H]1CN(C(=O)C1CC=CC1)C2` stands 23.1%. The result for `OCC1(O)CCCN(Cc2noc(-c3ccccc3)n2)C1` (centres undefined) reads 9.41%; that for `Cc1ccc(CNC(=O)NC(C)CCS(C)(=O)=O)cc1F` (centres undefined), -1.15%; that for `COc1cc2c(cc1CNC(=O)Cc1cc(C)[nH]n1)OC(C)C2` (centres undefined), 46.6%.

As to `COCCOc1ccc(CNc2nc3ccccc3nc2N)cn1`, the INHIBITION is given as 80.9%. Under `CCc1cnc(NCCS(=O)(=O)N(C)C)nc1` stands 61.3%. Under `CCCS(=O)(=O)N1C[C@@H]2COC[C@@H](Cc3nc(C)no3)[C@@H]2C1` stands 61.9%; under `CCCc1n[nH]c(C2CN(CCS(=O)(=O)CC)CCO2)n1` (centres undefined), 44.1%. The result for `CC1CC(=O)c2cnc3nc(N4CCOCC4)[nH]c(=O)c3c2C1` (centres undefined) reads 22%.

Regarding `Cc1cccc(CN2CC[C@@H]3[C@@H]2CCN3C(=O)c2cc(C)oc2C)n1`, the INHIBITION was determined as -6.23%. The result for `O=C(CCn1cnnn1)N1CCCC(CO)(CCc2ccccc2)C1` (centres undefined) reads 39.8%. Regarding `CCS(=O)(=O)N1CCC(n2nc(-c3cc(C)oc3C)ccc2=O)CC1`, the INHIBITION is 21.1%.

Regarding `O=C(Cn1ncc2c(c1=O)CCCCC2)Nc1cccc2[nH]ccc12`, the INHIBITION amounted to 36.1%. Consider `Cc1ccc(-c2ncc(C(=O)N3CCCC(CCN)C3)c(O)n2)cc1` (centres undefined), for which the INHIBITION is 53.8%.

For `CCS(=O)(=O)Nc1ccc2oc(C)c(C(C)=O)c2c1`, the INHIBITION turned out to be 28.5%.

In the case of `COc1c(C2CCCN2C(=O)c2ccc(C#N)cc2)c(C)nn1C` (centres undefined), the INHIBITION came out at 7.67%. As for `Cc1nn(C)c(C)c1NC(=O)CCn1ncc2ccc(Cl)cc21`, the INHIBITION was -14.7%. Under `O=C(CCCOc1cccc(F)c1)N1CCCC(n2cncn2)C1` (centres undefined) stands -49.5%; under `COc1cccc(CNC(=O)N2CCN(Cc3cc(C)on3)CC2)c1`, -1.62%; under `Cc1ccnc(N2Cc3cnn(Cc4ccc(F)cc4)c3C2)n1`, 39.1%. With `CCOc1ccc(CN(C)C(=O)NC(C)c2nncn2C)cc1` (centres undefined), the INHIBITION worked out at -6.75%. For the molecule `CCC1c2ccsc2CCN1C(=O)NCc1cccnc1N(C)C` (centres undefined), the INHIBITION turned out to be 16.97%. The result for `CN(CCN1CCN(c2ccccc2)CC1)C(=O)Nc1ccccn1` reads 45.4%; that for `CNC(=O)c1cn[nH]c1C1(C)CCCN(Cc2nccn2C(C)C)C1` (centres undefined), 46%; that for `Cc1nc2c(c(NCCc3nc(C)c(Cl)s3)n1)CCNCC2`, 18.5%. The result for `Cc1ccc(-c2cc(N)c(=O)n(CC(=O)NC3CCCCC3)n2)s1` reads 55.2%; that for `O=C(NC1CCCC1)C1CCN(c2cc(-n3ccnc3)ncn2)CC1`, 48%.

Consider `Cc1csc(N2CCN(C(=O)Cc3cccs3)CC2)n1`, for which the INHIBITION was 28.8%. The result for `c1c2c(nn1CC1CC1)C(CNC1CCOCC1)OCC2` (centres undefined) reads 15.3%. Under `CC(C)N1CCC(C(=O)N(C)CC(=O)c2ccc(O)cc2)CC1` stands 23.6%. For the molecule `COCC1CN(Cc2ccc(F)cc2)Cc2nn(C)cc21` (centres undefined), the INHIBITION worked out at 8.93%. On to `COCC(=O)N1CCOC2(CCCN(c3cnccn3)C2)C1` (centres undefined), for which the INHIBITION is listed as 52.3%. The result for `Cc1cccnc1C(Nc1nccc(C2CCCC2)n1)C1CC1` (centres undefined) reads 0.164%; that for `COc1ccc(CC(C)(O)CNC(=O)Cc2ccc(F)cc2)cc1` (centres undefined), 77.6%; that for `CNC(=O)CN1CCC(c2cc(OC)cc(OC)c2)C1` (centres undefined), 45.1%. Under `CNC(=O)CS(=O)(=O)Cc1cc(Cl)c2c(c1)OCCO2` stands 21.5%; under `O=C(c1cnc(-c2ccccn2)s1)N1CCCC1Cn1cccn1` (centres undefined), -9.19%; under `CN1CCN(c2cc(CNC(=O)c3cnccn3)ccn2)CC1`, 35.3%.

Turning to `CCC(=O)Nc1ccc(N2CCC(OC)CC2)c(C(F)(F)F)c1`, the INHIBITION was 45.1%. The result for `O=C(Cn1cccn1)N1CCC(c2nnc(-c3ccsc3)o2)CC1` reads 23.55%; that for `Cc1cc(-c2nn(C)c(Cl)c2CN2CCOCC(O)C2)no1` (centres undefined), 41.8%.

Take `CCN1CCO[C@@H]2CN(C(=O)c3ccc4[nH]ccc4c3)CC[C@@H]2C1`: the INHIBITION is given as 52.1%. Under `COCc1ccccc1CNC(=O)CNc1cccc(Cl)c1OC` stands -28.2%; under `CN1CCN(Cc2cccnc2)C2(CCN(C3CCOCC3)C2)C1=O` (centres undefined), -33.9%. The result for `COc1nc2ccccc2cc1C1CC(=O)Nc2n[nH]c(C3CCC3)c21` (centres undefined) reads -1.7%; that for `O=C(NCC1CCS(=O)(=O)C1)N(Cc1ccccn1)C1CC1` (centres undefined), 4.1%. The result for `O=C(c1cccc(S(=O)(=O)NC[C@@H]2C[C@H](F)CN2)c1)N1CCCCC1` reads 46.1%. With `Cc1cccnc1C(Cc1ccsc1)NCc1cnc(N(C)C)nc1` (centres undefined), the INHIBITION is reported as -2.495%.

On to `Cc1ccc(S(=O)(=O)NCC(C)(C)N)c(F)c1`, for which the INHIBITION is on record as 8.51%. The result for `O=C(NCc1cccnc1N1CCCC(O)C1)c1ccsc1` (centres undefined) reads 74.3%; that for `O=C(c1ccccn1)N1CCC(Oc2cccnc2)CC1`, -10.4%. Under `Cc1cnc(NC(=O)c2ccc(-n3ncc(C#N)c3N)cc2)s1` stands 47.3%; under `Cc1ncc(CN2CCC3(CCCN(CC4CCC4)C3)C2)cn1` (centres undefined), 53.5%; under `Nc1ccncc1-n1cc(CCO)cn1`, 33.3%. `CCC(NC(=O)C(C)(C)C)c1ccccc1C` (centres undefined): the INHIBITION is given as 32.9%. `Cc1ccc([C@@]2(O)CC[C@@H]3CN(S(=O)(=O)C(C)C)C[C@@H]32)cc1`: the INHIBITION is reported as 3.91%. Under `O=C(Nc1ccc(CC(=O)N2CCSCC2)cc1)NC1CCCC1` stands 33.2%. `Cc1nn(CC(=O)N2CCN(Cc3cn(C)nc3C)CC2)cc1Br`: the INHIBITION is 51%. Under `O=C1CSC(c2ccc(Cl)cc2Cl)c2c(n(C3CCOCC3)[nH]c2=O)N1` (centres undefined) stands 54.5%; under `O=C(C1CCC1)N1CCC2(CCCN2CC2CC2)CC1`, 22.3%; under `CCCC(C)N(C)C(=O)c1nc(S(C)(=O)=O)n2ccccc12` (centres undefined), -8.95%. `O=C(CN1CCC[C@@H]1C(=O)O)NCCOc1cccc(C(F)(F)F)c1`: the INHIBITION was found to be -0.18%. Under `Cc1cccc(=O)n1CCC(=O)N(C)Cc1cccc2ncccc12` stands 33.1%; under `CN1C(=O)CC(c2cnn(C)c2)C12CCN(C(=O)C1CC=CC1)CC2` (centres undefined), -16.5%. The result for `CNC(=O)CN(C)C(=O)c1ccc(-c2nc(C)cs2)cc1` reads 40.7%; that for `Cc1cc2c(=O)n3c(nc2s1)CCN(C(=O)c1cnn(C)c1)CC3`, -11.7%; that for `CN(Cc1cnn(C)c1)C(=O)Cc1ccc2c(c1)OCCO2`, -18.5%. The result for `CC(=O)N1CCCN(C(=O)NCCNc2ccccn2)CC1` reads 16.533%; that for `CCn1c(C2CCN(C(=O)c3cc(Cl)no3)CC2)nn(C)c1=O`, -34.7%. For the molecule `COc1ccccc1NC(=O)C1(c2ccccc2)CCOCC1`, the INHIBITION is 6.26%. As to `c1ccc(COC[C@H]2CC[C@H]3[C@H](CCN3c3ncccn3)O2)nc1`, the INHIBITION is given as 26.4%. Take `Cn1ncc2c(NCCOc3ccc(F)cc3)nc(C3CCCC3)nc21`: the INHIBITION was 77.1%. Under `CC(C)CN1CCC(NC(=O)c2ccc(Cl)cc2Cl)CC1` stands 90.2%; under `CCS(=O)(=O)N1CC[C@H]2O[C@H](c3nc(C)no3)CC[C@H]21`, 18.2%; under `CC(C)C(=O)NC1CCCN(C(=O)c2cc(Cl)ccc2O)C1` (centres undefined), 18.2%.

On to `Cc1cccc2c1cnn2CCCNC(=O)c1cnn(C)c1`, for which the INHIBITION is given as -17.2%.
